Reference: PubChem BioAssay AID1508600 (Functional Genomics Laboratory (NCATS/FGL), 2020)
The whole screen tested about 53,000 sequences, of which about 3,700 (7%) were called active. Shown is part of a subset that was picked to be rich in actives. Values without a mark were called inactive.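 Rule for the calls: active = gene knockdowns whose robust z-score for IL-1 alpha signal is at least 2 or at most -2, so actives lie on both sides; inactive = the rest.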

Assay: Components of the Cytosolic LPS Sensing Pathway: Gene Identification via Genome-wide siRNA Screen;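 note: robust z of the log signal after scaling to non-targeting control siRNA wells of the plate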
Details: RAW264.7 macrophages, IL-1a HTRF, actives lie on both sides, screened at 100 nM (by protocol), cells primed 5 h with Pam3CSK4 first
How it was run: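 Cells (RAW264.7, 1×10^4 per well) were transfected with siRNA at 100 nM and cultured 48h at 37 degrees C. Pam3CSK4 was added for 5 hours; LipidA transfection followed for 24 hour. IL-1a was then measured by HTRF.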

| Sequence | z-score |
| --- | --- |
| GGUGUUUGAAGAGCUGACATT against Pde6b | -1.85 |
| GGUCUGCUUUGUCUUGGUGTT against Olfr829 | 0.126 |
| GGCCUGAAGGGAAAGAUUUTT against Rbbp4 | -0.721 |
| GCCGUUCCCAUUAUCGUUUTT against Tmem87a | -0.693 |
| GCGAUGACCAAAAAUAUUGTT against Tmc1 | -0.0131 |
| CCAGAAGAGUACUGUUUUATT against Tpm4 | 2.17 (active) |
| GCCAUUGGAGUAUAUCUUGTT against Olfr873 | -0.273 |
| CCGCGCCGUUGAUUCAUUUTT against Spata17 | 1.08 |
| GGUUCUCCAAACUCUGCCATT against Arhgap1 | 2.29 (active) |
| GCCUGUUUGGUAUUCUUCCTT against Olfr832 | -1.19 |
| GGCUACAUGAGAAGCACAGTT against Disc1 | 1.64 |
| GGCCUUUUUGUUUAUGCUATT against Zan | -0.0784 |
| GGUUCAGAAUUUAACCUUATT against Phc3 | 3 (active) |
| GGCCUACGAGAGGCAAAAATT against Hnf1a | -2.05 (active) |
| GCUGUCCAAGUACGAGACATT against Atoh7 | 0.0721 |
| CCUGUAAUGAGUAUGACAUTT against Commd10 | 0.397 |
| GGCUGCACAAAACGAGAUCTT against Tcirg1 | -0.0738 |
| GGGUUCUGUGUAAAUGUAUTT against Gzma | 0.203 |
| GCAGCUCAAUUAGAGUCCATT against Gart | -0.11 |
| CCCUUAGGGAGUGCUGUGATT against Gc | -1.85 |
| GCUUUUGAAUGUGUGGACUTT against Ugt2b37 | -0.938 |
| GGUUGAAGUCACAAAAGAATT against Prkg1 | -0.619 |

| Sequence | z-score |
| --- | --- |
| GGAGCAACACUUGCGUACUTT against Ccnq | 1.32 |
| GGAAGAGACUUAUAAUGGUTT against Olfr1214 | 1.28 |
| CUUUGUCAGCCAUGUAUCCTT against Tas2r104 | 0.468 |
| UACCCGAAUGCAGACAGGATT against Raet1a | 0.667 |
| GCCACACAGUGUGAUCCAATT against Nrip2 | -1.33 |
| GGUGUUUACUUCCUCAGAATT against Slc9b2 | -0.373 |
| GCCCAAGAAUGUGCCUUAUTT against Olfr1278 | -0.578 |
| GGCCGACAAUUUGUCAGUUTT against Uaca | -1.19 |
| GCUCACUUAUCUACGUUUUTT against Trim15 | 0.639 |
| GGAUAACUGUAACAGCCCGTT against Ly6g6c | -2.12 (active) |
| GGGCCCAGAUUUCAAUGGGTT against Car14 | 0.379 |
| CCUAUGUGUACUUCAUCCUTT against Elovl1 | 2.93 (active) |
| CCGAAGGACAGUGUUUAUUTT against Mfsd11 | 0.212 |
| GCUGGAGUGUCAGUCAUAUTT against Reg4 | 3.35 (active) |
| GGCGUGUGCAAGAAAAUCGTT against Cacng3 | 2.53 (active) |
| GCUCACCUGAGUCAAUGAUTT against Nr5a2 | -2.25 (active) |
| GGCACUGGAAAUAAAACCCTT against S100a14 | -0.766 |
| GGAUUUGGAAAAUUGAUGCTT against Ahi1 | 0.97 |
| GGACUCAAGACACCAGUUGTT against Rufy3 | -0.318 |
| GGAACUGACUCUUGAAAAUTT against Cd14 | 0.367 |
| AUCGUGUUUGCUGUAUUUGTT against Olfr1258 | 0.33 |
| GGCCAUUGGACACAGAAUCTT against Rpl35a | 2.28 (active) |

| Sequence | z-score |
| --- | --- |
| GCACGUGAACACAAACCCGTT against Nup50 | -1.13 |
| GAAGAUGCCACGCUAAAAATT against Adam34 | 2.73 (active) |
| GCAGGAAUGCGGUAUAAACTT against Inpp5f | 0.707 |
| GGGAAGUUGUCCUUGAAGATT against Cd36 | -0.037 |
| GCCACGACAACAAAUCCCATT against Lbr | -2.62 (active) |
| CCUUCGUAGCCUGUAUCAUTT against Myadm | -0.173 |
| CCUCUUAUAUGCAUGUGGCTT against Olfr410 | -2.13 (active) |
| GGAGGCUGUUGUGGAUCUUTT against Acin1 | 1.03 |
| CCAUUCCUUAAAAGAGCAUTT against Lce1g | 1.07 |
| GUCUUUCCCUAAAAACAGCTT against Vmn1r47 | -1.28 |
| CGAUUACUGAACACUAUAUTT against Metap1 | 1.94 |
| GGAAAUAGUUGGUUUUGAATT against Slfn1 | -1.95 |
| GGACAGCGACAAGAUUCCGTT against Sox4 | -0.714 |
| GGUCACUUCAUCCAUAGCUTT against Atmin | -1.79 |
| GGUGGAGACACUGAAGGUUTT against Akap1 | 0.314 |
| GGGAGAUAUCUUCUCAGUATT against Psmb11 | 1.5 |
| GGAAAGAAGGACAUGUUGCTT against Fbxo2 | -1.22 |
| CGUGCAUGUGUAAGUCAGGTT against Hpvc2 | 0.68 |
| GCACAAAUGGGAAUACGACTT against Klhl36 | -0.94 |
| GGAAUUUCACUAACCUUAGTT against Tert | 1.55 |
| GGCUGACUUCGUUUUCAUGTT against Derl3 | -2.01 (active) |
| GGUGUUGUGGAAUAUUUAATT against Cnot6l | 1.23 |

| Sequence | z-score |
| --- | --- |
| GGCUGUCGUCAUUGAAGGATT against Ankrd27 | -0.771 |
| GGCAUCAAGCACAAGAAAATT against Sys1 | -1.16 |
| GGUAACUGUGGACUUAUCUTT against Olfr665 | -2.17 (active) |
| GGAGUAUGAAUUUGUGACUTT against Arhgdig | -0.526 |
| GGGAGAUCAUGAUAGCAGCTT against Cox5b | -0.828 |
| GCCUACGUGAAAUCUCACATT against Mycl | 0.147 |
| CCUGUGGAUUACGGCCUCATT against Ube3b | -0.282 |
| GGAUAUAACCAUCCUCUGUTT against Zscan29 | 0.578 |
| GGAAAUCUAAAAGUCCUCCTT against Il17re | 0.2 |
| UCUCCUUCCUAACUUCAACTT against Tmem252 | 0.747 |
| GCUGCUAUGAGAGAGUUUUTT against Serpind1 | 2.18 (active) |
| GGAAGUCCACAUUGCUGGUTT against Slc2a9 | 1.85 |
| GGAAAAAGCAAAUUGAGGATT against Uchl1 | -1.48 |
| GCUGCAAUAGUCACUGGAGTT against H2-K1 | 0.115 |
| GGACGUGGGCUCUCUAGAUTT against S100a13 | 1.81 |
| GGUUGUAGGAAGAAGAGAATT against Olfr957 | -0.798 |
| GGAGGUUAAGAUUCCAGAGTT against Prune1 | 1.52 |
| GGGCCUUGUUUUAGGAAUUTT against Lap3 | 2.2 (active) |
| CCCACUUACUUUUGAUGUUTT against Uba1 | -0.232 |
| CCUGUGUCAAUCCUGUGCATT against Ifitm7 | 0.0113 |
| GGUUGUGCACAGCAGUGUUTT against Crct1 | -0.716 |
| GGAAGGUCUUCGAGAUUUUTT against Gpr75 | 4.56 (active) |

| Sequence | z-score |
| --- | --- |
| CGGUCUUUAUUACAUAAUCTT against Ptpro | -0.757 |
| GCCACUCAGAGUGUGGAGUTT against Ddx20 | -0.95 |
| GGUCUGUCUCGUCUACAAUTT against Gstm1 | 2.98 (active) |
| CCAAAUAUCACACACCCGATT against Fam187a | 0.798 |
| CCUUUGAUCAAUUCUGAGUTT against Glb1 | -0.554 |
| GGAGGAAAGUUGUAUUUGATT against Nudt7 | 0.148 |
| GGCCCACAGGAACAUCCUATT against Zbtb8b | -0.134 |
| GGGCUUCUUCUGCUAUGACTT against Plppr2 | -2.2 (active) |
| GGAAGACUUGGCUACACAATT against Rab40c | -1.04 |
| CGAAAAUACGUCAAAGCUCTT against Abca8b | -0.656 |
| GGAACCUAAACGAACAAGGTT against Col6a2 | 2.18 (active) |
| CUUUUGUAAAGCCUUCCACTT against Zfp708 | -0.259 |
| GGCCUUACUCUUAAGUUCUTT against Brf1 | 3.7 (active) |
| GGCAGAUUGUGAAAAAACUTT against Slc9a6 | -0.503 |
| GGCAGCCCUCAAGUUAAUCTT against Zfp612 | -0.552 |
| GCCUCCUGAAUGAUGACAUTT against Klk1b24 | -0.97 |
| GGAUCACAUGAAAGGAUUATT against Dclre1c | -0.242 |
| GGUAUGGUUUCUAUAACAATT against Arsj | 0.814 |
| CCGUGGGAUUUAAGAUAUCTT against Rab34 | -0.931 |
| GGUUAUCUCAAAACUCGACTT against Prox2 | -0.119 |
